Holding throughout (assay): NCI-60 one-dose screen, 48 h (100 = growth as untreated, 0 = no growth, -100 = all killed)
What all share (settings): 10 µM unless noted

The test system of test [1] is T-47D breast.
For test [2], the system named is BT-549 breast.
Test [3] deals with MDA-MB-435 melanoma.
The test system of test [4] is SW-620 colon.
Test [5] concerns MCF7 breast.
In test [6] the test system is HCT-116 colon.
For test [7], the system named is HCC-2998 colon.
For test [8], the system named is KM12 colon.

The values that follow come from PubChem BioAssay (NCI).

This is part of a sample that, as a whole, favours compounds with a hit. Of some 83,000 tested, about 20% had one in any assay.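 Single-concentration screen, 48 h exposure, 96-well plates. Endpoint: percent growth. Below 10 = active.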 Values without a mark were called inactive. Active and inactive are the calls of the source.

With `CC(=O)Nc1nc(C(=O)N2N=C(C)/C(=C/c3cccs3)C2=O)cs1`, the growth in test [1] is 100%; in test [2], 97%; in test [3], 103%; in test [4], 110%; in test [5], 90.8%; in test [6], 100%. Besides, the figures for the growth in test [7] and in test [8] were 108% and 110%, respectively.
As to `COc1cc(Cn2c(-c3nonc3N)nc3ccccc32)ccc1C`, the growth in test [1] was 37.2%; in test [2], 66.9%; in test [3] it was -30.6% (active); in test [4] it was 31.2%; in test [5] it was 20.7%; in test [6], 20.3%. In addition, in test [7], the growth is 23.5%.
For `COc1cc(CNC(=O)CCSc2nc3ccccc3c(=O)n2Cc2cc(OC)c(OC)c(OC)c2)cc(OC)c1OC`, the growth in test [1] is 29.3%; in test [2] it was 48.3%; in test [3], -28.7% (active); in test [4], 23.9%; in test [5], 15.4%; in test [6], 17%. Further, the growth in test [7] is 86%.
As to `COc1cc(C(=O)CCCl)ccc1O`, the growth in test [1] is 94.7%; in test [2] it was 112%; in test [3], 103%; in test [4], 103%; in test [5], 80.2%; in test [6], 100%. The growth in test [7] was 103%; in test [8] it was 97.1%.
Turning to `CCC(=O)Oc1ccc2c(c1)CC[C@@H]1[C@@H]2CC[C@]2(C)C[C@H](OC(=O)CC)C[C@@H]12`, the growth in test [1] is 83.7%; in test [2] it was 60.1%; in test [3] it was 0.38% (active); in test [4], 48.2%; in test [5], 68.5%; in test [6], 50.5%. The growth in test [7] is 85%; in test [8], 53.5%.
As to `COc1ccccc1CNCCCN1C(=O)c2ccc3c4c(ccc(c24)C1=O)C(=O)N(CCCNCCCCNCCCCN)C3=O`, the growth in test [1] was -1.05% (active); in test [2], 102%; in test [3], -59.7% (active); in test [4], 2.99% (active); in test [5], -34.9% (active); in test [6], 3.34% (active). In addition, the growth was -4.93% (active) in test [7] and 5.46% (active) in test [8].
In the case of `CN(C)c1ccc(C2CC(c3ccccc3)=NN2/C=C2\SC(=O)NC2=O)cc1` (centres undefined), the growth in test [1] is 86.7%; in test [2] it was 87%; in test [3] it was 83.1%; in test [4] it was 83.9%; in test [5], 65.4%; in test [6], 85.9%. Also, the growth in test [7] is 101%; in test [8], 82.2%.
On to `Cc1ccc(Nc2ncnc3c2sc2ncccc23)cc1`, for which the growth in test [1] is 95.9%; in test [2], 111%; in test [3], 108%; in test [4], 99.8%; in test [5], 92.8%; in test [6] it was 106%. Besides, the growth in test [7] was 103%; in test [8] it was 105%.
`Nc1cc2c(cc1N)-c1cc(N)c(N)cc1C2`: the growth is 110% in test [1]; 79.7% in test [2]; 108% in test [3]; 102% in test [4]; 93.5% in test [5]; 104% in test [6]. Further, the growth in test [7] was 105%; in test [8], 101%.
For `Clc1ccc2c(c1)NC1(CCSc3ccccc31)n1nccc1-2` (centres undefined), the growth was 101% in test [1]; 97.4% in test [2]; 110% in test [3]; 102% in test [4]; 102% in test [5]; 89.4% in test [6]. The growth is 97.3% in test [7] and 102% in test [8].
As to `CCOC(=O)/C=C\C(=O)NC(N)=O`, the growth in test [1] is 89.1%; in test [2] it was 100%; in test [3], 106%; in test [4] it was 107%; in test [5] it was 96.3%; in test [6], 86.4%. In addition, the growth in test [7] was 95.2%; in test [8] it was 106%.
Regarding `COc1ccc(Cn2c(SC)nc(=O)n(Cc3ccc(Cl)cc3)c2=O)cc1`, the growth was 81.8% in test [1]; 97% in test [2]; 111% in test [3]; 103% in test [4]; 92% in test [5]; 93.9% in test [6]. Also, the growth in test [7] is 103%; in test [8], 97.5%.
Regarding `CCOC(=O)c1cc(/C(=N\O)c2cc(OC)c(OC)c(OC)c2)n2cc(C)cc(C)c12`, the growth in test [1] was 26.9%; in test [2] it was 28.6%; in test [3], -22.7% (active); in test [4], 13.3%; in test [5], 13.6%; in test [6] it was -6.14% (active). The growth was 67.5% in test [7] and 20.7% in test [8].
As to `O=C(CNC1CCCCC1)Nc1ccc(-c2nc3ccccc3s2)cc1`, the growth in test [1] was 69.1%; in test [2] it was 87.6%; in test [3] it was 90.4%; in test [4] it was 100%; in test [5], 28%; in test [6], 77%. In addition, the results for the growth in test [7] and in test [8] were 87.3% and 83.9%, respectively.
For `COc1cc(Cn2c(SCC(=O)Nc3ccc(Cl)cc3)nc3ccccc3c2=O)cc(OC)c1OC`, the growth is 45.2% in test [1]; 75.1% in test [2]; 69.8% in test [3]; 77.7% in test [4]; 77.2% in test [5]; 35.6% in test [6]. In addition, the results for the growth in test [7] and in test [8] were 93.2% and 79.4%, respectively.
With `O=C1NCC(c2cc3ccccc3[nH]c2=O)Nc2ccccc21` (centres undefined), the growth in test [1] is 91%; in test [2] it was 96.3%; in test [3] it was 107%; in test [4] it was 102%; in test [5] it was 103%; in test [6], 92.6%. For the same molecule, the growth in test [7] is 104%; in test [8], 103%.
In the case of `COc1cccc(-c2nc3sccn3c2-c2ccnc(NCCCNS(=O)(=O)c3ccccc3)n2)c1`, the growth in test [1] is 0.88% (active); in test [2] it was 47.2%; in test [3], 40.9%; in test [4], 75.1%; in test [5], 52%; in test [6], 38.6%. In addition, the growth is 93.8% in test [7] and 43.5% in test [8].
With `COc1cc2nc(N3CCC[C@@H](NC4=CC(=O)c5ccccc5C4=O)C3)nc(N)c2cc1OC`, the growth in test [1] was -40.9% (active); in test [2] it was 118%; in test [3] it was 64.7%; in test [4], -60.6% (active); in test [5], -63.3% (active); in test [6], -83.6% (active). Besides, the growth was 106% in test [7] and -35.2% (active) in test [8].
As to `CCC(C)NCC(=O)O` (centres undefined), the growth in test [1] is 86.3%; in test [2], 110%; in test [3], 101%; in test [4], 105%; in test [5] it was 103%; in test [6], 99.9%. Moreover, the figures for the growth in test [7] and in test [8] were 101% and 105%, respectively.
With `CCOC(=O)CC/C(C)=N\Nc1ccc([N+](=O)[O-])cc1`, the growth is 41.8% in test [1]; 82.4% in test [2]; 28.4% in test [3]; 57.2% in test [4]; 79.9% in test [5]; 48.7% in test [6]. The growth in test [7] is 60.4%; in test [8] it was 22.2%.
As for `CC(C)(C)OC(=O)N1C/C(=C\c2cccs2)C(=O)/C(=C/c2cccs2)C1`, the growth was 82.5% in test [1]; 97.6% in test [2]; 99.7% in test [3]; 84.5% in test [4]; 39.1% in test [5]; 63.5% in test [6]. The values for the growth in test [7] and in test [8] were 106% and 97.2%, respectively.
Take `O=C(Nc1ccc(Cl)cc1)c1cc(-c2ccc(F)cc2)c2sc(=O)[nH]c2n1`: the growth is 3.75% (active) in test [1]; -13.1% (active) in test [2]; 8.39% (active) in test [3]; 14.5% in test [4]; 4.61% (active) in test [5]; 3.3% (active) in test [6]. Also, the growth in test [7] is 22%; in test [8], 6.83% (active).
With `Cc1nc2scc(-c3ccccc3)n2c(=O)c1CCO`, the growth is 99.6% in test [1]; 116% in test [2]; 103% in test [3]; 101% in test [4]; 88.9% in test [5]; 101% in test [6]. Moreover, the growth in test [7] was 112%; in test [8] it was 103%.
In the case of `COc1cccc(-c2nc3sccn3c2-c2ccnc(NCCCNS(=O)(=O)c3ccc(F)cc3)n2)c1`, the growth in test [1] was -8.19% (active); in test [2] it was 29.6%; in test [3] it was 25.2%; in test [4], 58.4%; in test [5] it was 39.9%; in test [6], 19.9%. Also, the growth in test [7] is 82.4%; in test [8], 22.1%.
`Cn1c(=O)c2c(nc3n2CCN(CCc2ccc(OCCN4CCOCC4)cc2)C3)n(C)c1=O`: the growth in test [1] was 93.6%; in test [2], 109%; in test [3], 105%; in test [4], 105%; in test [5] it was 95.7%; in test [6], 109%. Further, the growth in test [7] was 122%; in test [8], 103%.
In the case of `COC12CC(=O)C(C(C)=O)=C(O)C1(C)c1c(O)c(C)c(O)c(C(C)=O)c1O2` (centres undefined), the growth in test [1] was 81%; in test [2] it was 78.7%; in test [3] it was 87.3%; in test [4], 80.2%; in test [5], 80.9%; in test [6], 80.6%. In addition, the growth in test [7] was 65.9%; in test [8], 49.6%.
With `C=CCOc1ccc(/C(O)=C2\C(=O)C(=O)N(c3nccs3)C2c2ccccc2F)cc1` (centres undefined), the growth in test [1] is 100%; in test [2] it was 113%; in test [3], 94%; in test [4] it was 103%; in test [5] it was 112%; in test [6] it was 95.4%. In addition, the figures for the growth in test [7] and in test [8] were 107% and 89.4%, respectively.
Regarding `COc1ccc(C(=O)/C=C/c2cc(C(=O)c3cc(OC)c(OC)c(OC)c3)ccc2OC)cc1`, the growth in test [1] was 68%; in test [2], 73.7%; in test [3] it was 51.8%; in test [4] it was 13.8%; in test [5], 20.9%; in test [6] it was 19.8%. The figures for the growth in test [7] and in test [8] were 93.1% and 40.6%, respectively.
Regarding `O=P([O-])(O)OP(=O)([O-])O.[NH-][C@H]1CCCC[C@@H]1[NH-].[OH-].[OH-].[Pt+4]`, the growth in test [1] is 114%; in test [2], 117%; in test [3], 99.3%; in test [4], 105%; in test [5] it was 96.7%; in test [6], 101%. The figures for the growth in test [7] and in test [8] were 98.8% and 104%, respectively.
In the case of `CCC(c1cccc(Br)c1)C(C(=O)O)c1ccc(OC)cc1` (centres undefined), the growth was 108% in test [1]; 113% in test [2]; 29.9% in test [3]; 93.2% in test [4]; 93% in test [5]; 112% in test [6]. Moreover, the growth in test [7] was 93.5%; in test [8], 83.3%.
As for `CCC1=C[C@@H]2CN(C1)Cc1c([nH]c3ccccc13)[C@@](C(=O)OC)(c1cc3c(cc1OC)N(C=O)[C@H]1[C@@](O)(C(=O)OC)[C@H](OC(C)=O)[C@]4(CC)[C@@H]5C[C@@H]5CN5CC[C@]31[C@@H]54)C2`, the growth in test [1] was 97.5%; in test [2], 47.9%; in test [3] it was -57.1% (active); in test [4], 26.3%; in test [5], 10.9%; in test [6] it was 7.99% (active). For the same molecule, the growth in test [7] is -13% (active); in test [8] it was 8.8% (active).
For `COc1cc(/C=C/C(=O)c2ccccc2O)ccc1OCCCOc1cc2c(cc1OC)C(=O)N1CCC[C@H]1C=N2`, the growth in test [1] was 21.8%; in test [2] it was -4.28% (active); in test [3], -28.9% (active); in test [4], 5.6% (active); in test [5], -15.1% (active); in test [6] it was 2.66% (active). The growth in test [7] is -16.7% (active); in test [8], -18.3% (active).
